Data: PubChem BioAssay AID651789 (National Center for Advancing Translational Sciences (NCATS), 2012)
Records with an inconclusive call do not appear. Entries that show only a call come without a potency. The source made the active and inactive calls. The call rests on the fitted dose curve; in most records, active means well fitted inhibition curve with a large enough effect; inconclusive means small, poorly fitted or top-dose-only effect; inactive means no such curve, though single readings can be large or run the other way.

Assay: Acumen qHTS Assay for Inhibitors of the mTORC1 Signaling Pathway in WT MEF Cells: Hit Validation; further: nearly all actives have a fitted effect of over 60% in size
Conditions: Acumen imaging; series mostly up to 37.3 µM
In short: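 Read-out is immunofluorescent phospho-rpS6 (Ser235/236) normalised to PI-stained cell number, reported as % active cells using a 7.5 nM rapamycin threshold. Cells: WT or Tsc2-/-, p53-/- MEFs, compound-exposed 24 h at 37C; PI count also tracks viability.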
Potency means the concentration at half of the fitted maximal effect.

SMILES | Potency
Cc1ccc(C)c(Cn2c3ccccc3c3cnn(CC(=O)NC(C)CCc4ccccc4)c(=O)c32)c1 (stereo not given) | 18.5 µM (active)
Cc1ccc2nc(-c3cccc(NC(=O)c4cccc5ccccc45)c3)oc2c1 | inactive
COc1ccc2c(c1)CC(C(=O)Nc1cc(Cl)ccc1C)CO2 (stereo not given) | inactive
CCc1ccc2ncc(S(=O)(=O)c3ccc(Cl)cc3)c(N3CCN(CC)CC3)c2c1 | inactive
COc1ccc(S(=O)(=O)NCCc2csc3nc(-c4ccc(Cl)cc4)nn23)cc1C | inactive
Nc1nc(Nc2ccccc2F)sc1C(=O)c1ccc(Cl)cc1 | inactive
O=C(NCCc1nc2ccccc2n1Cc1ccc(Cl)cc1Cl)c1ccco1 | inactive
O=C(C1CCN(c2nc3ccccc3[nH]2)CC1)N1CCN(c2cccc(Cl)c2)CC1 | inactive
O=S(=O)(NCC(c1ccco1)S(=O)(=O)c1cccs1)c1ccc(Cl)cc1 (stereo not given) | inactive
CC(C)S(=O)(=O)c1oc(-c2cccs2)nc1S(=O)(=O)c1ccc(F)cc1 | 0.826 µM (active)
CCC(=O)C1=C(c2ccc(F)cc2)N(C(=O)CC)n2cnnc2S1 | inactive
Cn1nc(-c2ccc(OCC(=O)Nc3ccccc3)cc2)c2ccccc2c1=O | inactive
CS(=O)c1ccc(-c2nc(-c3ccc(F)cc3)c(-c3ccncc3)[nH]2)cc1 (stereo not given) | inactive
CCOc1cc(C(=O)Nc2ccc(-c3cn4cccnc4n3)cc2)cc(OCC)c1OCC | inactive
COc1cc(OC)c(NC(=O)Nc2ccc3c(c2)N(C)C(=O)c2ccccc2S3)cc1Cl | 5.21 µM (active)
O=C(Nc1ccc(-c2cc(C(F)(F)F)nn2-c2ccccc2)cc1)c1cccc(F)c1 | inactive
CCOc1cc(-c2nnc(SCC(=O)NCc3ccccc3)nc2-c2ccc(OC)c(OCC)c2)ccc1OC | 0.927 µM (active)
COc1ccccc1-c1noc(CSc2nc3ccc(C)cc3[nH]2)n1 | inactive
CCOc1ccc(-n2c(C)nc3c(cnn3-c3ccc(C)cc3)c2=O)cc1 | inactive
CCN1CCOC(=O)C1CC(=O)Nc1cc(C)ccc1OC (stereo not given) | 16.5 µM (active)

SMILES | Potency
COc1cccc(-c2cc(C(=O)Nc3cnn(Cc4ccc(Cl)cc4Cl)c3)no2)c1 | inactive
Cc1nn(CCCC(=O)NCc2cccc(Cl)c2)c(=O)c2c1sc1ccccc12 | inactive
CCCN1C(=O)C(Cc2nc3ccccc3c(=O)n2CC)c2ccccc21 (stereo not given) | inactive
CCCC(=O)OC1=CN(Cc2ccccc2)S(=O)(=O)c2ccccc21 | 3.69 µM (active)
CCCC1=Nc2cc(C(=O)NCc3ccccc3)ccc2Sc2ccccc21 | 2.61 µM (active)
Cc1ccc(C)c(S(=O)(=O)NCC(c2ccco2)S(=O)(=O)c2ccc(F)cc2)c1 (stereo not given) | inactive
COc1ccccc1NC(=O)C1=C(C)Nc2nc(SCc3ccccc3)nn2C1c1cccs1 (stereo not given) | inactive
COc1ccc(CCNC(=O)C(C)n2nc(C)c3sc4ccccc4c3c2=O)c(OC)c1 (stereo not given) | inactive
CC1CCN(S(=O)(=O)c2ccc(C(=O)Nc3sc4c(c3C(N)=O)CC(C)(C)NC4(C)C)cc2)CC1 | 3.29 µM (active)
CCc1ccc(OCC(=O)Nc2ccc3oc(-c4ccc(OC)cc4)nc3c2)cc1 | inactive
Cc1cccc(C2C=C(c3ccc(C)c(C)c3)Nc3nnnn32)c1 (stereo not given) | 1.47 µM (active)
CCc1nnc(NC(=O)c2nc(S(=O)(=O)Cc3cccc(C)c3)ncc2Cl)s1 | 5.21 µM (active)
Cn1ccc2c(OCC(=O)Nc3ccc(OC(F)(F)F)cc3)cccc2c1=O | inactive
CC(C)(C)c1ccc(C(=O)Nc2nnc3n2CCS3)cc1 | 8.26 µM (active)
CCOc1ccc(NC(=O)CSc2oc(-c3ccc(F)cc3)nc2S(=O)(=O)c2ccc(C)cc2)cc1 | 2.33 µM (active)
COc1ccc(CCNC(=O)CCCn2nc(C)c3sc4ccccc4c3c2=O)cc1OC | inactive
COc1cc(C(=O)n2nc(C)c(Sc3ccc(Cl)cc3)c2C)cc(OC)c1OC | inactive
CCOC(=O)c1ccc(N2C(=O)c3n[nH]c(C)c3C2c2cccc(Br)c2)cc1 (stereo not given) | inactive
Cc1ccc(C)c(NC(=O)c2nc(S(=O)(=O)Cc3ccc(F)cc3)ncc2Cl)c1 | 2.33 µM (active)
COc1cccc(C(=O)Nc2ccc(-c3cc(C(F)(F)F)nn3-c3ccccc3)cc2)c1 | inactive
